Results filed as inconclusive are left out. Calls of active or inactive are those of the source. The call rests on the fitted dose curve; in most records, active means well fitted curve in the direction sought with a large enough effect; inconclusive means small, poorly fitted or top-dose-only effect, or another doubt; inactive means no such curve, though single readings can be large; an effect the other way counts as inactive or inconclusive.
Experiment: qHTS for Inhibitors of Plasmodium falciparum (DD2) proliferation (AID 504314);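 further: parasite DNA measured by SYBR Green fluorescence after red cell lysis; plate controls were DMSO vehicle for no effect and artemisinin wells for full effect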
Settings: P. falciparum Dd2 in erythrocytes, SYBR Green growth, 72 h; series mostly up to 6.11 µM
Method in brief: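 P. falciparum Dd2 is grown in erythrocytes with test compound for 72 h at 37C under 5% CO2. Growth is scored by SYBR Green I fluorescence after detergent lysis, relative to artemisinin (0.29 uM) and DMSO controls.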

Potency, inactive:
COCOc1c2c(c(OCOC)c3c(OCOC)cccc13)C(=NNS(=O)(=O)c1ccc(C)cc1)C1=C2CCCC1
CCOC(=O)C1=C(CCl)NC(=O)N(C(C)=O)C1c1ccccc1 (stereo not given)
COC(=O)N1C(C)=Cc2ccccc2C1CC(C)=CC(C)=O (stereo not given)
C=CC1=C2C=C(C3CC3)N(C3CCCC3)C=C2C(=O)C(C)(OC(=O)c2ccco2)C1=O (stereo not given)
CC(Nc1oc(-c2ccccc2)nc1C(C)(C)C)c1ccccc1 (stereo not given)
CCN(CCNC(=O)[C@H]1C=C(OC)C(=O)C[C@H](c2ccccc2)[C@@H]1C)C(C)=O

activity, negative = inhibition, inactive:
CC1(OC(=O)C2CCCC2)C(=O)C=C2C=C(c3ccsc3)N(Cc3ccc4c(c3)OCO4)C=C2C1=O (stereo not given) -6.6% [at 1.12 µM]

Experiment: qHTS for Inhibitors of Plasmodium falciparum (GB4) proliferation (AID 504315); further: nearly all actives have a fitted effect of over 50% in size; further: potency means the concentration at half of the fitted maximal effect
Settings: P. falciparum GB4 in erythrocytes, SYBR Green DNA, 72 h; series mostly up to 6.7 µM
Method in brief: (§1)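 Parasite growth measured as SYBR Green DNA fluorescence (ex 485, em 535 nm) after overnight lysis following 72 h culture at 37 °C, 0.3% parasitemia, 2.5% hematocrit. Values normalized against DMSO and 0.29 uM artemisinin controls, with plate-stack correction.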

Potency, active:
C=CC[C@@H]1C=C[C@H](ON=C(C)CCN2CCCc3nc(C)c(C)cc32)[C@H](CO)O1 1900 nM
COC(=O)C1=C(C(=O)OC)[C@@H]2N(C)c3ccc(OC)cc3[C@@]23C[C@@H](C(=O)OC)N(C(=O)NCCBr)C3=N1 2130 nM
COC(=O)C1=C(C)N(Cc2ccccc2)C(=NCC2CC2)NC1c1ccccc1 (stereo not given) 1690 nM

Potency, inactive:
CC(=O)C1=C(C)N(Cc2ccccc2)C(=O)NC1CCc1ccccc1 (stereo not given)
COc1ccc(OC[C@H]2CN3[C@H](c4ccc(Br)cc4)[C@H](C)CC[C@H]3C(=O)O2)cc1
COc1ccc(O[C@H]2C=C[C@@H](c3ccccc3)O[C@H]2CON=C2c3cc(OC)ccc3O[C@H](c3cccc(OC)c3)[C@H]2O)cc1
COc1cc2c(c(OC)c1OC)[C@@]1(c3ccccc3)CCCC[C@H]1[C@@H]2NC(=O)C(F)(F)F
CNc1ccccc1C(=O)OCC(C)=O
Cc1cc2c(c(=O)n1Cc1ccccc1)[C@H]1O[C@](CCCCN3C(=O)c4ccccc4C3=O)(Cc3cc(C#N)ccc31)O2
O=C1C2=C(C(=O)c3ccccc31)[C@H]1O[C@](c3ccsc3)(Cc3c1ccc1ccccc31)O2
CC1=CC[C@@H](C)O[C@@]2(C1)C(=O)N(Cc1ccc(F)cc1)c1ccccc12
CCCCCCCc1cc2ccccc2c(=O)o1
CCCNC(=O)OC[C@H]1O[C@H](CCON=C(C)CCC(=O)OC[C@H]2O[C@H](C#Cc3ccccc3)C=C[C@H]2Oc2ccc(C)cc2)C=C[C@H]1Oc1ccc(OC)cc1

Experiment: qHTS for Inhibitors of Plasmodium falciparum (7G8) proliferation (AID 504316); further: nearly all actives have a fitted effect of over 65% in size; further: potency means the concentration at half of the fitted maximal effect
Settings: P. falciparum 7G8 in erythrocytes, SYBR Green DNA, 72 h; series mostly up to 6.7 µM
Method in brief: as §1

Potency, active:
COc1ccc(O[C@H]2C=C[C@@H](c3ccccc3)O[C@H]2CON=C2c3cc(OC)ccc3O[C@H](c3cccc(OC)c3)[C@H]2O)cc1 1690 nM
C=CC[C@@H]1C=C[C@H](ON=C(C)CCN2CCCc3nc(C)c(C)cc32)[C@H](CO)O1 75.7 nM
CCCNC(=O)N1C2=NC(C(=O)OC)=C(C(=O)OC)[C@@H]3N(C)c4ccc(OC)cc4[C@]23C[C@H]1C(=O)OC 1690 nM
COc1cc2c(cc1OC)[C@@H]1O[C@](c3ccsc3)(C2)Oc2cc(C)n(Cc3ccccc3)c(=O)c21 1510 nM
O=C1CCCC2=C1[C@H]1O[C@](CCCCN3C(=O)c4ccccc4C3=O)(Cc3ccccc31)O2 1900 nM
N#Cc1ccc2c(c1)C[C@]1(CCCCN3C(=O)c4ccccc4C3=O)Oc3c(c(=O)oc4ccccc34)[C@H]2O1 1510 nM
C=CCNC(=O)N1CCc2nc(-c3ccc(OC)cc3C)c3c(c2C1)CO[C@@H](c1ccccc1)C3 1510 nM

Potency, inactive:
COC(=O)C1=C(C)N(Cc2ccccc2)C(=NCC2CC2)NC1c1cccc(C(F)(F)F)c1 (stereo not given)
CCOC(=O)C1=C(CCl)NC(=O)N(C(C)=O)C1c1ccccc1 (stereo not given)
COc1cccc(CO[C@H]2C=C[C@@H](c3ccccc3)O[C@H]2CN=[N+]=[N-])c1
CNc1ccccc1C(=O)OCC(C)=O
COC(=O)N1C(C)=Cc2ccccc2C1CC(C)=CC(C)=O (stereo not given)
CCN1C(=NCCCCO)N[C@@H](CCc2ccccc2)[C@H](C(=O)OC)[C@H]1C
C=CC1=C2C=C(C3CC3)N(C3CCCC3)C=C2C(=O)C(C)(OC(=O)c2ccco2)C1=O (stereo not given)
CC(Nc1oc(-c2ccccc2)nc1C(C)(C)C)c1ccccc1 (stereo not given)
CCN(CCNC(=O)[C@H]1C=C(OC)C(=O)C[C@H](c2ccccc2)[C@@H]1C)C(C)=O
CCCCCCCc1cc2ccccc2c(=O)o1
CC1(OC(=O)C2CCCC2)C(=O)C=C2C=C(c3ccsc3)N(Cc3ccc4c(c3)OCO4)C=C2C1=O (stereo not given)
CCCNC(=O)OC[C@H]1O[C@H](CCON=C(C)CCC(=O)OC[C@H]2O[C@H](C#Cc3ccccc3)C=C[C@H]2Oc2ccc(C)cc2)C=C[C@H]1Oc1ccc(OC)cc1
CCN1C(=O)N[C@@H](CCc2ccccc2)[C@H](C(C)=O)[C@H]1C
